# Assay results reported in PubChem BioAssay (EPA / NIEHS).
# Values joined by “and” are separate entries in the source; they are usually repeats but may differ in a detail not shown here. Equal values may be shown once. Records with an inconclusive call do not appear. The source holds several records for some structures; these can differ, active in one and inactive in another. Active and inactive are the calls of the source. The calls were made as follows: active = hit-call score of the fitted dose curve at least 0.9, where 1 is the maximum; inconclusive = response in the unintended direction; inactive = score below 0.9.
# Experiments:
# [1] = molecular target: Estrogen receptor (Homo sapiens) + Estrogen receptor beta (Homo sapiens) (UniProt P03372+Q92731); experiment: OT_ER_ERaERb_1440: Odyssey Thera (OT) 24-hour HEK293T Protein-Complementation Assay for Estrogen Receptor-alpha/-beta Homodimer (AID 2283356);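 also: heteromer of ER alpha and ER beta binding domains; hits raise reporter fluorescence and both agonists and antagonists give an increase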
# Estrogen receptor (Homo sapiens) + Estrogen receptor beta (Homo sapiens), sequence (P03372 whole entry, looked up, the tested form may be a part): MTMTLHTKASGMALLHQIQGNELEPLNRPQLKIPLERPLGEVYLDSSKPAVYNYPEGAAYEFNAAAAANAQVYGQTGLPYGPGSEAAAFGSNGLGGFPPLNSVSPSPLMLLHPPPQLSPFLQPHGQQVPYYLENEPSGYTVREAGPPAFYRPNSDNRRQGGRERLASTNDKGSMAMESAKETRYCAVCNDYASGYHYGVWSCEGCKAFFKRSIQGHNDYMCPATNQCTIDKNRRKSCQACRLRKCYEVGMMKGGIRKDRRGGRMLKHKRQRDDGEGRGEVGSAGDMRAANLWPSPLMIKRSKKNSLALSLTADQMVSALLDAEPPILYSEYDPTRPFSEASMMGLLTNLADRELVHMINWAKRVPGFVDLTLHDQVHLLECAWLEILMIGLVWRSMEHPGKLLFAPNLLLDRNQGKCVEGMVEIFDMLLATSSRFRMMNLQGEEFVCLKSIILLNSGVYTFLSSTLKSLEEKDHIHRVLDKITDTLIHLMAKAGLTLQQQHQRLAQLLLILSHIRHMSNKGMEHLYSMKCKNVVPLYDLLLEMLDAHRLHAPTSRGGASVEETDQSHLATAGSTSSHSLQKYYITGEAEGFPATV
# Estrogen receptor (Homo sapiens) + Estrogen receptor beta (Homo sapiens), sequence (Q92731 whole entry, looked up, the tested form may be a part): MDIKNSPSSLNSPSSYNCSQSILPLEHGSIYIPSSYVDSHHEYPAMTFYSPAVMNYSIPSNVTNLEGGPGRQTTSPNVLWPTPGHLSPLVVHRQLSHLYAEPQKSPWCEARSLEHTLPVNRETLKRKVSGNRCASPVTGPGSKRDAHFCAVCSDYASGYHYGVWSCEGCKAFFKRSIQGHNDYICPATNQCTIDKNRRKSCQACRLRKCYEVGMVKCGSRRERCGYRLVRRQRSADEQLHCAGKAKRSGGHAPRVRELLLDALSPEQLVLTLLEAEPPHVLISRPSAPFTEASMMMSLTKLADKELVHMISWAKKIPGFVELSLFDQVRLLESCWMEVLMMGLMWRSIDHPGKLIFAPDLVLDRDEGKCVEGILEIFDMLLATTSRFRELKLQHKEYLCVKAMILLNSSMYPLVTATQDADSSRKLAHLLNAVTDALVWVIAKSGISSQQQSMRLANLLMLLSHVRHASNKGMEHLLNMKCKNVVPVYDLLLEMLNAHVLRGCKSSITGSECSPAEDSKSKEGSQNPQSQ
# In short: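 Readout: mean fluorescence intensity in nucleus (agonists) or nucleus plus cytoplasm (antagonists), read by laser scanning cytometer after 24 h compound exposure of HEK293T cells carrying ERα/ERβ LBD fragment-complementation constructs; DMSO baseline.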
# [2] = molecular target: Androgen Receptor/SRC-1 Co-activator, AR (gene 367) (UniProt P10275); experiment: OT_AR_ARSRC1_0480: Odyssey Thera (OT) 8-hour HEK293T Protein-Complementation Assay for Androgen Receptor/SRC-1 Co-activator (AID 2283354);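 also: hits raise the complementation signal above DMSO so AC50 marks enhancers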
# Androgen Receptor/SRC-1 Co-activator, AR (gene 367), sequence (P10275 whole entry, looked up, the tested form may be a part): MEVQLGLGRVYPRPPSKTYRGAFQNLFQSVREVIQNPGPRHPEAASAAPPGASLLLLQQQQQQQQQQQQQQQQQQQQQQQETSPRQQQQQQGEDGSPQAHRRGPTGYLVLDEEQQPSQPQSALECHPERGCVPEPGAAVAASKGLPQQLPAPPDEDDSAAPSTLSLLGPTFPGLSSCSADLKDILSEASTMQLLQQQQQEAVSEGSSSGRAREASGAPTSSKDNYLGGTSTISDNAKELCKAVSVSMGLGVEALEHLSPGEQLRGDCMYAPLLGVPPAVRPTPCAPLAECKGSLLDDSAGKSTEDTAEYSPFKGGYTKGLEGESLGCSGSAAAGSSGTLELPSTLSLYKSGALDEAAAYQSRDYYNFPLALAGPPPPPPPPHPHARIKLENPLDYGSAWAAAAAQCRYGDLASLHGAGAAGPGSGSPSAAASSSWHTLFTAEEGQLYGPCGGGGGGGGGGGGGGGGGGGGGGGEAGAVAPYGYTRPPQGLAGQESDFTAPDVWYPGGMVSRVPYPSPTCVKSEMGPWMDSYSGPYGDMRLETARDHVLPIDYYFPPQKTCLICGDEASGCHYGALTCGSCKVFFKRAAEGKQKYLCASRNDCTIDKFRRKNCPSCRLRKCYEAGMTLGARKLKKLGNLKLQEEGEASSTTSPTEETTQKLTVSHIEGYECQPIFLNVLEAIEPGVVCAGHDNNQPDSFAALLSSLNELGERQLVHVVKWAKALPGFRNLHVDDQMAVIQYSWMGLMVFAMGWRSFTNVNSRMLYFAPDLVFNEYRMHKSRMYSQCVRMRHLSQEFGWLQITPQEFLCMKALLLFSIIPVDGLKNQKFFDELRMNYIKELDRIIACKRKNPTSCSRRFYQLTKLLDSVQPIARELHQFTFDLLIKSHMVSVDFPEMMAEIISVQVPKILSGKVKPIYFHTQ
# In short: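 Split-Venus PCA, stable HEK293T, AR/SRC-1 fusions; 8 h exposure. Readout: 488nm N/C fluorescence ratio, ≥400 cells/image; fitted upward vs DMSO baseline.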
# [3] = molecular target: Retinoic acid receptor alpha (Homo sapiens) (UniProt P10276); experiment: NVS_NR_hRAR_Antagonist: NovaScreen (NVS) Nuclear Receptor Binding Assay for human Retinoic Acid Alpha Receptor Antagonism (RAR) (AID 2283358)
# Retinoic acid receptor alpha (Homo sapiens), sequence (P10276 whole entry, looked up): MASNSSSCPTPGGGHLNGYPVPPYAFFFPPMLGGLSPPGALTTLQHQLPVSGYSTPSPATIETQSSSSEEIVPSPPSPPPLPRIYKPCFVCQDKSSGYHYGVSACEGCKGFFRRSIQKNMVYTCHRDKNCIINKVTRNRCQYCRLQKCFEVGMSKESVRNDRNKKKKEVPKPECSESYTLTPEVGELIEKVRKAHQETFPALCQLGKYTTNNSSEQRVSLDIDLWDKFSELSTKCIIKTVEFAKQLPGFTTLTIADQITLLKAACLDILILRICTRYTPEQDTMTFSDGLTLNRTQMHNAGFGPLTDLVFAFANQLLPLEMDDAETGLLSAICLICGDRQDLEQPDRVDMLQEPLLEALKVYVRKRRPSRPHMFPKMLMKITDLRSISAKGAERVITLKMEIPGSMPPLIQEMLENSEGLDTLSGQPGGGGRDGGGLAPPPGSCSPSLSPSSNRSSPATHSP
# In short: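 Read-out: time-resolved FRET binding signal, 2 h post-dose, cell-free extracted protein. Antagonism scored as signal loss versus DMSO negative control. Primary single-concentration screen at 25 uM in duplicate; concentration series for actives.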
# [4] = molecular target: Retinoic acid receptor alpha (Homo sapiens) (UniProt P10276); experiment: NVS_NR_hRARa_Agonist: NovaScreen (NVS) Nuclear Receptor Binding Assay for human Retinoic Acid Alpha Receptor Agonism (RAR) (AID 2283361)
# In short: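 TR-FRET signal, 2 h post-dosing; cell-free extracted protein; DMSO = baseline, positive fitting direction; 25 uM single-point duplicate, then concentration series for actives.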
# [5] = molecular target: Estrogen receptor beta (Homo sapiens) (UniProt Q92731); experiment: OT_ER_ERbERb_0480: Odyssey Thera (OT) 8-hour HEK293T Protein-Complementation Assay for Estrogen Receptor-beta/-beta Homodimer (AID 2283357);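 also: active means signal gain over DMSO baseline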
# Estrogen receptor beta (Homo sapiens), sequence (Q92731 whole entry, looked up, the tested form may be a part): as the sequence (Q92731 whole entry, looked up, the tested form may be a part) above
# In short: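 Homodimerization of ER-beta LBD measured by protein-fragment complementation in HEK293T; 8 h dosing; fixed, Draq5 counterstain; fluorescence intensity gain over DMSO baseline, positive fitting direction; laser scanning cytometry.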
# [6] = molecular target: rat Mineralocorticoid Receptor (MR), Nr3c2 (gene 25672) (UniProt P22199); experiment: NVS_NR_rMR: NovaScreen (NVS) Nuclear Receptor Binding Assay for rat Mineralocorticoid Receptor (MR) (AID 2283355)
# In short: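 Radioligand displacement, scintillation readout; tissue source adrenalectomized rat brain supernatant. Read 24 h post-dose. Screened in duplicate at 25 uM, DMSO negative control, controls on every plate; actives re-run in concentration series.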
# [7] = molecular target: Glucocorticoid receptor (Homo sapiens) (UniProt P04150); experiment: NVS_NR_hGR: NovaScreen (NVS) Nuclear Receptor Binding Assay for human Glucocorticoid Receptor (GR) (AID 2283363);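 as to AC50: activity is loss of specific radioligand binding signal relative to DMSO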
# Glucocorticoid receptor (Homo sapiens), sequence (P04150 whole entry, looked up): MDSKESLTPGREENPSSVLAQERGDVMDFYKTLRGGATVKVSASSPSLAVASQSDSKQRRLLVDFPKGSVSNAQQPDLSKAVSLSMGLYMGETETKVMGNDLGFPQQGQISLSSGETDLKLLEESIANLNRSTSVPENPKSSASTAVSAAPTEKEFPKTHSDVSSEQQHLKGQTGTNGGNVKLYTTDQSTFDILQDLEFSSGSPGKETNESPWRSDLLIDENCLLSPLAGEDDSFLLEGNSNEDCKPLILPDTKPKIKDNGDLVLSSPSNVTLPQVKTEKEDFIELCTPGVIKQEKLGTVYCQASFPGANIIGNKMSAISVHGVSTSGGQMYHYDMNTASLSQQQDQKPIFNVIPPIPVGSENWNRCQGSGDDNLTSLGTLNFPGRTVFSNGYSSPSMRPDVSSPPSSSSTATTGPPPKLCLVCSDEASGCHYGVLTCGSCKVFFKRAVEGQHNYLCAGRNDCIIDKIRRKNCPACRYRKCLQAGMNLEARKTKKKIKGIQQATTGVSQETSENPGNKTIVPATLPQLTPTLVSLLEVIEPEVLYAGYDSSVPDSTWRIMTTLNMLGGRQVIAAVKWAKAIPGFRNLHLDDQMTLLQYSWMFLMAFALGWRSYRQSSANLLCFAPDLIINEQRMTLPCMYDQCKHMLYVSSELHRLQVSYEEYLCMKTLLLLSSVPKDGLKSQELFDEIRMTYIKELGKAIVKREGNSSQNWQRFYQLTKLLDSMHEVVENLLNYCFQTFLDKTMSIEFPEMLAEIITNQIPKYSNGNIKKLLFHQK
# In short: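 Filter scintillation readout of tritiated/iodinated radioligand displaced by test chemical; cell-free extracted protein; 16 h. DMSO = negative control/baseline. Duplicate single-point 25 uM screen, then concentration-response on actives.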
# [8] = molecular target: human Peroxisome Proliferator-activated Receptor alpha (PPARa), PPARA (gene 5465) (UniProt Q07869); experiment: NVS_NR_hPPARa: NovaScreen (NVS) Nuclear Receptor Binding Assay for human Peroxisome Proliferator-activated Receptor alpha (PPARa) (AID 2283359);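 also: activity means loss of TR-FRET signal versus DMSO baseline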
# human Peroxisome Proliferator-activated Receptor alpha (PPARa), PPARA (gene 5465), sequence (Q07869 whole entry, looked up): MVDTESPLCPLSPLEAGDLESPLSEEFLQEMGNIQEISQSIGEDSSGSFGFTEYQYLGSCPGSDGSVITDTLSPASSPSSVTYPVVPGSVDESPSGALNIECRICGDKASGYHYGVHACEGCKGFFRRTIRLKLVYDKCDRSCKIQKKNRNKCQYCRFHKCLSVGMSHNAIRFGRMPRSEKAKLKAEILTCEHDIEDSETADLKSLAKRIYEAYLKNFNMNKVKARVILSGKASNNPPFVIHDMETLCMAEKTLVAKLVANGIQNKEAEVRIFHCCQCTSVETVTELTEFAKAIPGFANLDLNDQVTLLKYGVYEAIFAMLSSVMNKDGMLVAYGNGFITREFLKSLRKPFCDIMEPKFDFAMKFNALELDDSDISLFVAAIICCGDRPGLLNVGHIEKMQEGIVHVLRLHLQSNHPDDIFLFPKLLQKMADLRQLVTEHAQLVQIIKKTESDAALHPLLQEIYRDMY
# In short: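 TR-FRET signal measured at 1 h post-dosing; loss-of-signal versus DMSO negative control taken as activity. Extracted gene-protein, cell-free format. Initial single-point duplicates at 25 uM, then concentration-response retests.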
# PGR (gene 5241) = PGR (gene 5241) (UniProt P06401); experiment: NVS_NR_hPR: NovaScreen (NVS) Nuclear Receptor Binding Assay for human Progestron Receptor (PR) (AID 2283360);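 also: active means loss of bound radioligand signal versus DMSO baseline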
# In short: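 T47D-derived receptor preparation, cell-free, with tritiated or iodinated radioligand displacement measured by scintillation 18 h post-dosing. Single 25 uM duplicate screen, then concentration series; signal loss relative to DMSO.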
# [9] = molecular target: human Thyroid Receptor Alpha (TRa), THRA (gene 7067) (UniProt P10827); experiment: NVS_NR_hTRa_Antagonist: NovaScreen (NVS) Nuclear Receptor Binding Assay for human Thyroid Receptor Alpha Antagonism (TRa) (AID 2283362);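 also: activity is loss of signal relative to DMSO baseline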
# human Thyroid Receptor Alpha (TRa), THRA (gene 7067), sequence (P10827 whole entry, looked up): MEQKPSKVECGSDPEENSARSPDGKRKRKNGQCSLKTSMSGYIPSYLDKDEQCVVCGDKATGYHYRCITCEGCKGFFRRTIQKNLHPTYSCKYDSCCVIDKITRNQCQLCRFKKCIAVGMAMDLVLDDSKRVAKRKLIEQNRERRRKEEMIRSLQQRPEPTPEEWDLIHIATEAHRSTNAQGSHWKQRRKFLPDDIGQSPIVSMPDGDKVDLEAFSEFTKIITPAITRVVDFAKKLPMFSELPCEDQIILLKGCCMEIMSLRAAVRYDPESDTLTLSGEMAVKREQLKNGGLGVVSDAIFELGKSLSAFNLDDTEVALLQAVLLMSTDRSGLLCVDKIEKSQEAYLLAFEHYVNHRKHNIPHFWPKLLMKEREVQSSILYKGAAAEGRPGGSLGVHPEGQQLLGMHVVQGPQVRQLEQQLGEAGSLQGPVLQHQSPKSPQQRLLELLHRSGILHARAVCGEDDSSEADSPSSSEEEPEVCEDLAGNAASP
# In short: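 AlphaLISA chemiluminescent immunoassay readout, taken 1 h post-dosing in a cell-free system with extracted protein. Activity was scored as signal loss against DMSO negative control, from duplicate single-concentration (25 uM) testing followed by concentration-response follow-up.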
compound,measurement,setting,value
COC(=O)c1ccc(C(=O)OC)cc1,outcome,[1],inactive
CC1=CCC(C(C)(C)O)CC1 (configuration not stated),outcome,[2],inactive
CCO[Si](CC)(OCC)OCC,outcome,[2],inactive
same,outcome,[1],inactive
same,outcome,[3],inactive
same,outcome,[4],inactive
OC[C@H]1O[C@@H](O[C@H]2[C@H](O)[C@@H](O)[C@H](O)O[C@@H]2CO)[C@H](O)[C@@H](O)[C@H]1O,outcome,[2],inactive
same,outcome,[1],inactive
same,outcome,[5],inactive
NCCN1CCNCC1,outcome,[1],inactive
CC(C)(C)c1cccc(O)c1,outcome,[2],inactive
c1ccc(Cc2ccccc2)cc1,outcome,[1],inactive
CC(C)CCCC(C)(C)O,outcome,[1],inactive
CCCC1CCC(=O)CC1,outcome,[1],inactive
C[C@]12CC[C@@H]3c4ccc(O)cc4CC[C@H]3[C@@H]1CC[C@@H]2O,AC50,[6],4.96 µM (active)
same,AC50,[7],384 nM (active) and 359 nM (active)
same,outcome,[7],inactive
CCCCCCCCCOS(=O)(=O)O,outcome,[1],inactive
CNC(=C[N+](=O)[O-])NCCSCc1ccc(CN(C)C)o1,outcome,[1],inactive
CC1COC(=O)O1 (configuration not stated),outcome,[2],inactive
same,outcome,[1],inactive
COc1ccccc1O,outcome,[1],inactive
CCCO[Si](OCCC)(OCCC)OCCC,outcome,[1],inactive
CC(=O)c1ccc(O)cc1,outcome,[1],inactive
FC(F)(F)c1ccc(Cl)c(Cl)c1,outcome,[2],inactive
same,outcome,[1],inactive
same,outcome,[5],inactive
COC(=O)c1cccc(C(=O)OC)c1,outcome,[2],inactive
same,outcome,[1],inactive
CC(C)C(=O)c1ccccc1,outcome,[1],inactive
CCCO,outcome,[1],inactive
CCNC(=S)NCC,outcome,[1],inactive
CCCCCCCCCCOC(=O)c1ccccc1C(=O)OCCCCCCCC,outcome,[2],inactive
same,outcome,[1],inactive
same,outcome,[7],inactive
CC(=O)CC(=O)N(C)C,outcome,[1],inactive
COc1cc(OC)c2ccc(=O)oc2c1,outcome,[2],inactive
same,outcome,[1],inactive
CCC(C)(C)C1CCC(=O)CC1,outcome,[2],inactive
C#C[C@]1(O)CC[C@H]2[C@@H]3CCc4cc(O)ccc4[C@H]3CC[C@@]21C,AC50,[6],3.63 µM (active)
same,outcome,[8],inactive
same,AC50,PGR (gene 5241),0.221 µM (active)
same,AC50,[7],304 nM (active) and 305 nM (active) and 1.43 µM (active)
CC(C)(CO)CO,outcome,[2],inactive
same,outcome,[1],inactive
CCCCCCOc1ccc(O)cc1,AC50,[2],78.3 µM (active)
same,AC50,[1],11.9 µM (active)
CN(C)C,outcome,[1],inactive
CC(CCO)CC(C)(C)C (configuration not stated),outcome,[2],inactive
same,AC50,[1],40.9 µM (active)
same,outcome,[5],inactive
C=C1CC[C@H]2O[C@]2(C)CC[C@@H]2[C@@H]1CC2(C)C,outcome,PGR (gene 5241),inactive
CC(=O)C1=C(C)[C@@H]2C[C@@]3(C1)[C@H](C)CC[C@H]3C2(C)C,AC50,[1],58.1 µM (active)
same,outcome,[8],inactive
CCCCCCCCOC(=O)c1ccc(O)cc1,AC50,[1],24 µM (active)
same,AC50,[5],8.39 µM (active)
same,outcome,[3],inactive
same,outcome,[7],inactive
C1CCCNCC1,outcome,[1],inactive
same,outcome,[8],inactive
CN1CCc2cccc3c2[C@H]1Cc1ccc(O)c(O)c1-3,AC50,[1],4.59 µM (active)
same,AC50,[8],279 nM (active)
same,outcome,[7],inactive
CCCCN(CCCC)CCCCCCN(CCCC)CCCC,outcome,[1],inactive
same,outcome,[5],inactive
same,outcome,[8],inactive
CCC(C)(C)C1CCC(OC)CC1 (configuration not stated),outcome,[1],inactive
same,outcome,[5],inactive
O=C(c1ccc(OCCN2CCCCC2)cc1)c1c(-c2ccc(O)cc2)sc2cc(O)ccc12,AC50,[8],6.51 µM (active) and 6.99 µM (active) and 5.41 µM (active)
same,AC50,[7],6.7 µM (active) [middle of 4 runs]
CCCCC(CC)COCCO (configuration not stated),outcome,[1],inactive
same,outcome,[8],inactive
same,outcome,[9],inactive
CCCCCCCCCCCCOCCOS(=O)(=O)O,AC50,[3],16.2 µM (active)
same,AC50,[8],5080 nM (active)
CCC(C)(CCCC(C)C)OC(C)=O (configuration not stated),outcome,[1],inactive
same,outcome,[5],inactive
CCCCCC(=O)O[C@]1(C(C)=O)CC[C@H]2[C@@H]3CCC4=CC(=O)CC[C@]4(C)[C@H]3CC[C@@]21C,AC50,[1],4.65 µM (active)
same,outcome,[5],inactive
same,AC50,[7],0.0187 µM (active)
CC1(C)CC(=O)CC(C)(C)N1,outcome,[7],inactive
CC(CO)(CO)[N+](=O)[O-],outcome,PGR (gene 5241),inactive
CC/C(=C(\c1ccccc1)c1ccc(OCCN(C)C)cc1)c1ccccc1,outcome,[3],inactive
same,outcome,[8],inactive
same,outcome,[4],inactive
same,AC50,[7],3.08 µM (active) and 6.38 µM (active)
same,outcome,[7],inactive
CCCCCCCC(=O)N(C)C,outcome,[1],inactive
same,outcome,[5],inactive
CC(=O)c1ccc2ccccc2c1,AC50,[1],31.6 µM (active)
same,outcome,[8],inactive
Cc1cccc(O)c1,outcome,[1],inactive
same,outcome,[5],inactive
OCC=Cc1ccccc1,outcome,[1],inactive
same,outcome,[5],inactive
CCCCCCCCCCCCN1CCOCC1,AC50,[1],68 µM (active)
same,outcome,[5],inactive
same,outcome,[9],inactive
C=CC(=O)OCC(CO)(COC(=O)C=C)COC(=O)C=C,AC50,[7],4.96 µM (active)
O=S1(=O)CC(Cl)(Cl)C(Cl)(Cl)C1,AC50,[7],25 µM (active)
O=S(=O)(O)c1cc(S(=O)(=O)O)c2c(N=Nc3ccccc3)c(O)ccc2c1,outcome,[1],inactive
same,outcome,[9],inactive
CC(=O)Nc1cc(S(=O)(=O)O)cc2cc(S(=O)(=O)O)c(N=Nc3ccccc3)c(O)c12,outcome,[1],inactive
same,outcome,[5],inactive
same,AC50,[9],9.8 µM (active)
c1ccc2c(c1)-c1ccc3ccc4cccc5cc-2c1c3c45,outcome,[7],inactive
CCCCCCC(C)O (configuration not stated),outcome,[1],inactive
same,outcome,[5],inactive
CCCCCCCCCCO[C@@H]1O[C@H](CO)[C@@H](O)[C@H](O)[C@H]1O,outcome,[1],inactive
same,outcome,[5],inactive
O=C1OC2(c3ccc(O)cc3Oc3cc(O)ccc32)c2ccccc21,AC50,[7],25 µM (active)
O=C(O)CS,outcome,[1],inactive
same,outcome,[5],inactive
CCc1cccc(O)c1,outcome,[1],inactive
same,outcome,[5],inactive
CCC(=O)OC(C)(C)C1CC=C(C)CC1 (configuration not stated),outcome,[1],inactive
same,outcome,[5],inactive
